In PubChem BioAssay:
Calls of active or inactive are those of the source. Cut-off read from the data, not from the text of the source: active = inhibition above about 31%; inactive = the rest.

assay: MRP1 drug-resistance reversers in H69AR cells – cell-based, doxorubicin co-treatment, pilot screen (AID 601); settings: H69AR cells, CellTiter-Glo, 72 h; compound alone cytotoxicity; at 10 µM

Compound	viability [%]
COc1ccc(N2CCN(CCCNC(=O)C3CCCN(S(=O)(=O)c4cnc[nH]4)C3)CC2)cc1 (stereo not drawn)	103
Cn1cnc(S(=O)(=O)Nc2ccc(C(F)(F)F)cc2)c1	91.7
Cc1nc2ccccn2c1/C(O)=C1\C(=O)C(=O)N(CCN2CCOCC2)C1c1cccs1 (stereo not drawn)	98.7
COc1cc(CN2CCN(C(=O)CC(C)C)CC2)cc(OC)c1O	102
COc1ccccc1C(=O)Nc1ccc(S(=O)(=O)N2CCOCC2)cc1	93.2
CC(=O)Nc1ccc(OC(=O)c2cccs2)cc1	87
CN(C)C(=O)Cn1c(SCC(=O)NC2CCCCC2)nc2ccccc21	102
CCC(=O)Nc1c(C#N)c2nc3ccccc3nc2n1-c1ccccc1C	87.5
CCn1cc(C(=O)N=c2sc3ccccc3n2C)c(=O)c2ccc(C)nc21	95.7
NC(=O)c1cccc(S(=O)(=O)N2CCCCC2)c1	106
CN(C)CCCNC(=O)c1ccc(CN(c2ccccc2)S(C)(=O)=O)cc1	92.1
CC(=O)c1c(NCCc2ccccc2)cc(C)oc1=O	101
Cn1c(SCc2nc3ccccc3c(=O)[nH]2)nnc1-c1ccco1	96
O=C1NC(c2ccccc2)(C(F)(F)F)SC2=CCCCCN12 (stereo not drawn)	94.3
Cn1c(CCCNC(=O)c2ccccc2)nc2ccccc21	100
O=C(c1cccn2c(=O)c3cc(Cl)ccc3nc12)N1CCOCC1	116
Nc1ccc(-c2ccc(N)cc2C(F)(F)F)c(C(F)(F)F)c1	68.6
CCOC(=O)c1[nH]c2ccc(Br)cc2c1NC(=O)CNC	87.3
CCn1nc(NC(=O)c2cccnc2)c2cc3ccccc3nc21	89.8

assay: yeast transport mutant growth inhibition pilot in 384-well plates, post-Golgi transport modulator project (AID 636); settings: absorbance 615 nm, about 18 h, stronger effect = higher value

Compound	inhibition
CC1C(c2ccccc2)N(C)CCC12NC(=O)NC2=O (stereo not drawn)	-5.33% (inactive)
COC(=O)c1cc(Br)c(=O)n(CCN2CCOCC2)c1	-4.27% (inactive)
O=C(Nc1ccccc1C(=O)N1CCN(c2ccccc2)CC1)c1ccco1	-2.53% (inactive)
CC(C)CCNC(=O)NC(=O)COc1ccccc1C#N	-3.78% (inactive)
Cc1ccc2c(Cl)cc(Cl)c(OCc3c(C)noc3C)c2n1	6.08% (inactive)
O=C(c1cccc(Cl)c1)N1CCN(Cc2ccncc2)CC1	-0.27% (inactive)
Cn1c(=N)n(CC(=O)O)c2ccccc21	-5.97% (inactive)
O=C(Nc1ccccc1)c1cccc(N2CCCC2=O)c1	-1.07% (inactive)
Fc1ccc(-c2csc3nnc(SCc4cccnc4)n23)cc1	-4.62% (inactive)
COc1ccc(CNC(=O)c2cc(-c3ccc(OC)c(OC)c3)on2)cc1	-5.95% (inactive)
CCN(CC)CCOC(=O)c1c(C)oc2ccc(O)cc12	-0.53% (inactive)
COc1ccccc1Nc1ccc(C(=O)NC2CCCCC2)cn1	-3.92% (inactive)
CCCCn1nnnc1SCC(=O)Nc1cccc(C)n1	2.3% (inactive)
COc1nc(OC)nc(N2CCC(C(=O)NC3CCCCCC3)CC2)n1	3.6% (inactive)
COC(=O)[C@H](C)NC(=O)Nc1cc(OC)ccc1OC	-2.34% (inactive)
Cc1ccc(CNC(=O)C2CCCN(S(=O)(=O)c3cccnc3)C2)cc1 (stereo not drawn)	-0.26% (inactive)
OCc1nc2ccccc2n1CC(O)Cn1ccc2ccccc21 (stereo not drawn)	-1.97% (inactive)
Cc1cc(C)cc(N2CCCn3c2nc2c3c(=O)n(CCN3CCOCC3)c(=O)n2C)c1	-7.2% (inactive)
Cn1c(=O)c2c([nH]c(=O)n2C)n(C)c1=O	-2.21% (inactive)
CCNCC(O)COCC(O)CNCC (stereo not drawn)	-1.03% (inactive)
CCOC(=O)N1CCN(c2ncnc3c2[nH]c2ccc(OC)cc23)CC1	-3.6% (inactive)
COc1ccc(N2CCN(CCCNC(=O)C3CCCN(S(=O)(=O)c4cnc[nH]4)C3)CC2)cc1 (stereo not drawn)	-4% (inactive)
Cn1cnc(S(=O)(=O)Nc2ccc(C(F)(F)F)cc2)c1	1.41% (inactive)
Cc1nc2ccccn2c1/C(O)=C1\C(=O)C(=O)N(CCN2CCOCC2)C1c1cccs1 (stereo not drawn)	-8.78% (inactive)
COc1cc(CN2CCN(C(=O)CC(C)C)CC2)cc(OC)c1O	-1.04% (inactive)
COc1ccccc1C(=O)Nc1ccc(S(=O)(=O)N2CCOCC2)cc1	-2.89% (inactive)
CC(=O)Nc1ccc(OC(=O)c2cccs2)cc1	-1.17% (inactive)
CN(C)C(=O)Cn1c(SCC(=O)NC2CCCCC2)nc2ccccc21	-6.08% (inactive)
CCC(=O)Nc1c(C#N)c2nc3ccccc3nc2n1-c1ccccc1C	-5.2% (inactive)
